A short description of assay [1]: Primary qHTS for inhibitors of La Crosse Virus (LACV) - induced cell death in SH-SY5Y cells (AID 1508616).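 Further: top concentration of the series differs between compounds; 0% = infected DMSO wells and 100% = uninfected DMSO wells; higher means more rescue of cells from virus-induced death.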 Summed up: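 Cytopathicity rescue screen: compounds pinned onto SH-SY5Y cells, which are then infected with LACV (MOI 0.01) and held 6 days at 37C. Percent activity is scaled between infected DMSO control and uninfected DMSO control.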
On the technique in general: Quantitative high-throughput screening tests each substance at several concentrations.

The target of assay [2] is Calcium and integrin-binding protein 1 (Homo sapiens) (UniProt Q99828). Description: Primary qHTS for Identification of Calcium Integrin Binding Protein 1 (CIB1) Competitor (AID 1508620). Further: top concentration of the series differs between compounds; on the % scale 0 is the no-effect control and ±100 the full control effect. Summed up: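 Fluorescence polarization competition: GST-tagged CIB1 (1 uM final) preincubated with compound 15 min at room temperature, then FITC-labelled alphaIIb peptide (100 nM final) added. After 15 min at room temperature, polarization read at Ex 480/Em 540.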

Assay [3] is described as follows: Primary qHTS for small molecule stabilizers of the endoplasmic reticulum resident proteome: Secreted ER Calcium Modulated Protein (SERCaMP) assay (AID 1508630). Further: on the % scale 0 is the no-effect control and ±100 the full control effect. Summed up:
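The SH-SY5Y reporter protocol was run at 3 concentrations up to 38.3 uM (primary) or 11 concentrations (follow-up): 16 h compound, 100 nM thapsigargin for 4 h, then extracellular luciferase luminescence.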

Assay [4] addresses Cytochrome P450 2D6 (Homo sapiens) (UniProt P10635). Description: Cytochrome P450 family 2 subfamily D member 6 (CYP2D6) small molecule antagonists: luciferase biochemical (cell-free) qHTS assay (AID 1645840; active means well fitted curve in the direction sought with a large enough effect in the repeat runs; an effect the other way counts as inactive or inconclusive; further: nearly all actives have a fitted effect of over 55% in size; further: potency means the concentration at half of the fitted maximal effect). Summed up: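 P450-Glo CYP2D6 system: proluciferin substrate converted by enzyme to luciferin, read by luminescence proportional to activity. Enzyme-substrate mix with compound 10 min at room temperature, then NADPH regeneration 1 h before detection reagent.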

In assay [5] the target is Cytochrome P450 3A4 (Homo sapiens) (UniProt P08684). Description: Cytochrome P450 family 3 subfamily A member 4 (CYP3A4) small molecule antagonists: luciferase qHTS assay (AID 1645841; active means well fitted curve in the direction sought with a large enough effect in the repeat runs; an effect the other way counts as inactive or inconclusive; further: nearly all actives have a fitted effect of over 45% in size). Summed up: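 P450-Glo CYP3A4 enzyme with proluciferin substrate preincubated 10 min with compound at room temperature, then NADPH regeneration 1 h. Luciferin detection reagent added for 20 min; luminescence recorded. Ketoconazole positive control.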

The target of assay [6] is Cytochrome P450 2C9 (Homo sapiens) (UniProt P11712). Description: Cytochrome P450 family 2 subfamily C member 9 (CYP2C9) small molecule antagonists: luciferase biochemical (cell-free) qHTS assay (AID 1645842; active means well fitted curve in the direction sought with a large enough effect in the repeat runs; an effect the other way counts as inactive or inconclusive; further: nearly all actives have a fitted effect of over 55% in size; further: potency means the concentration at half of the fitted maximal effect; on activity change, negative = inhibition: series mostly up to about 57 µM; on the % scale 0 is the no-effect control and ±100 the full control effect). Summed up:
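P450-Glo CYP2C9 system: proluciferin substrate with enzyme in mix containing 0.4% BSA, 10 min at room temperature, then NADPH regeneration solution added and incubated 1 h at 37C. Detection reagent stopped reaction; luminescence read after 20 min as RLU.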

A short description of assay [7]: Primary qHTS for inhibitors of nuclear receptor binding SET domain protein 2 (NSD2) in an isogenic RCH-ACV NSD2 p.E1099K mutant (9B) (AID 1645876). Further: nearly all actives have a fitted effect of over 70% in size. Further: potency means the concentration at half of the fitted maximal effect.
The nature of assay [8]: Primary qHTS for inhibitors of nuclear receptor binding SET domain protein 2 (NSD2) in an RCH-ACV wild type WT cells (2C) (AID 1645877). Further: nearly all actives have a fitted effect of over 70% in size. Further: potency means the concentration at half of the fitted maximal effect.
Assay [9] deals with Rap guanine nucleotide exchange factor 3 (Homo sapiens) (UniProt O95398). Description: Confirmatory qHTS for antagonist of cAMP-regulated guanine nucleotide exchange factor 3 (EPAC1) (AID 1645880).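 Further: plate controls were DMSO only for no effect and full effect of the ATA control for full effect; nearly all actives have a fitted effect of over 55% in size.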 Summed up: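 Released BODIPY-GDP fluoresces less than Rap1-bound BODIPY-GDP; the signal is followed at 480/540 nm at 5-min intervals over 30 min, after 5 min at room temperature. Reactions contain 100 nM EPAC1, 250 nM RAP1B-BODIPY-GDP and 50 uM GDP; results are normalized to ATA and DMSO.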

Assay [10] has the same target. Description: Confirmatory qHTS for agonist of cAMP-regulated guanine nucleotide exchange factor 3 (EPAC1) (AID 1645881).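 Further: EPAC1 catalysed release of BODIPY-GDP from Rap1B seen as fluorescence loss; 100% = effect of cAMP agonist control; nearly all actives have a fitted effect of over 75% in size.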
In assay [11] the target is Rap guanine nucleotide exchange factor 4 (Homo sapiens) (UniProt Q8WZA2). Description: Confirmatory qHTS for agonist of cAMP-regulated guanine nucleotide exchange factor 4 (EPAC2) (AID 1645884).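 Further: nucleotide exchange releases bodipy-GDP from Rap1 and this lowers its fluorescence; on the % scale 0 is the no-effect control and ±100 the full control effect; nearly all actives have a fitted effect of over 65% in size.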
Assay [12] shares this target. Description: Confirmatory qHTS for antagonist of cAMP-regulated guanine nucleotide exchange factor 4 (EPAC2) (AID 1645885). Further: nearly all actives have a fitted effect of over 25% in size. Further: potency means the concentration at half of the fitted maximal effect. On activity change, negative = inhibition: on the % scale 0 is the no-effect control and ±100 the full control effect.
For assay [13], the target named is Rap guanine nucleotide exchange factor 3 (Homo sapiens) (UniProt O95398). Description: Counterscreen qHTS for antagonist of cAMP-regulated guanine nucleotide exchange factor 3 (EPAC1) (AID 1645888). Further: % of control where 0% means no effect. The method in brief:
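Rap1B–BODIPY-GDP (250 nM) with 50 uM GDP; compounds pin-transferred to 9.74 nM–152 uM final (activator) or from 7.32 nM upwards (inhibitor). Fluorescence Ex/Em 480/540 nm read at 5 and 30 min, then after adding cAMP or buffer, at room temperature.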
For orientation: The purpose of a counterscreen is to sort out artefacts and off-target activity.

A short description of assay [14]: A High-Content qHTS Against Drug Library for the Identification of Small Molecules that Inhibit DYT1 Early Onset Primary Dystonia-Associated Cell Pathology (AID 1645839; calls by dose curve; further: series mostly up to about 46 µM). The method in brief:
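Cells were seeded and left for 24 h, then dosed with compound alongside tetracycline induction of mutant EGFP-TorsinA. They were incubated for 48 h, fixed in 4% paraformaldehyde, permeabilized and imaged for mislocalization (%pathology) and cell count.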

SMILES strings stand for the structures. “And” between values parts separate entries of the source, which are not always exact repeats. Identical values can stand only once. Results filed as inconclusive are left out. A structure can be active in one record and inactive in another. The source made the active and inactive calls. Unless noted, the call rests on the fitted dose curve; in most records, active means well fitted curve in the direction sought with a large enough effect; inconclusive means small, poorly fitted or top-dose-only effect, or another doubt; inactive means no such curve, though single readings can be large; an effect the other way counts as inactive or inconclusive.

Data on twelve compounds can be found in PubChem BioAssay (NCATS).

Chain of Rap guanine nucleotide exchange factor 4 (Homo sapiens) (Q8WZA2 whole entry, looked up): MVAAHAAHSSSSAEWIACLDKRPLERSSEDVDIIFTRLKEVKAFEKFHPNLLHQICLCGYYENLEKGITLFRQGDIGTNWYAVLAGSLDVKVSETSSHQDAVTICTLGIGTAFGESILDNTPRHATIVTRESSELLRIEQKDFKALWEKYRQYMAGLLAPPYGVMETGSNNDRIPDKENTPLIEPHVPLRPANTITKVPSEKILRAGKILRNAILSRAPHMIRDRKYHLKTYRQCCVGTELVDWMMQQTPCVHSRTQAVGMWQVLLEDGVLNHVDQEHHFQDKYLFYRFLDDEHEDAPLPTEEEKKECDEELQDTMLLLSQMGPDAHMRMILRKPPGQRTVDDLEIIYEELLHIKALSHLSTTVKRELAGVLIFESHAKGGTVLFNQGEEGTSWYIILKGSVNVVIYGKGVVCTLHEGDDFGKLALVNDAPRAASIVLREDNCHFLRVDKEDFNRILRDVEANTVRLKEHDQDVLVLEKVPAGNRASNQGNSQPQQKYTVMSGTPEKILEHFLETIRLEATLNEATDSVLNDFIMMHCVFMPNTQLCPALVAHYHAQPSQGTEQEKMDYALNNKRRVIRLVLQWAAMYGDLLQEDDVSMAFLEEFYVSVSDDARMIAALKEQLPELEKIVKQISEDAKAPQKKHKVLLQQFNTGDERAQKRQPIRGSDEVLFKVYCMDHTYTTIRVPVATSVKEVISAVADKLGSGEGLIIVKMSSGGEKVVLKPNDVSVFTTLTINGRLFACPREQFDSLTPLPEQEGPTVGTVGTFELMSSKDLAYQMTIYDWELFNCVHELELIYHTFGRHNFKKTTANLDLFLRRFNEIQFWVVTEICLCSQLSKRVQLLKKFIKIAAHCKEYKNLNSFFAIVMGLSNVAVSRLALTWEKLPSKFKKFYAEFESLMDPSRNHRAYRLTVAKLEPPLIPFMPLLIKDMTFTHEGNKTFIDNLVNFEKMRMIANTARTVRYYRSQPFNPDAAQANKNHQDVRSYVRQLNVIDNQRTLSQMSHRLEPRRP
Chain of Rap guanine nucleotide exchange factor 3 (Homo sapiens) (O95398 whole entry, looked up): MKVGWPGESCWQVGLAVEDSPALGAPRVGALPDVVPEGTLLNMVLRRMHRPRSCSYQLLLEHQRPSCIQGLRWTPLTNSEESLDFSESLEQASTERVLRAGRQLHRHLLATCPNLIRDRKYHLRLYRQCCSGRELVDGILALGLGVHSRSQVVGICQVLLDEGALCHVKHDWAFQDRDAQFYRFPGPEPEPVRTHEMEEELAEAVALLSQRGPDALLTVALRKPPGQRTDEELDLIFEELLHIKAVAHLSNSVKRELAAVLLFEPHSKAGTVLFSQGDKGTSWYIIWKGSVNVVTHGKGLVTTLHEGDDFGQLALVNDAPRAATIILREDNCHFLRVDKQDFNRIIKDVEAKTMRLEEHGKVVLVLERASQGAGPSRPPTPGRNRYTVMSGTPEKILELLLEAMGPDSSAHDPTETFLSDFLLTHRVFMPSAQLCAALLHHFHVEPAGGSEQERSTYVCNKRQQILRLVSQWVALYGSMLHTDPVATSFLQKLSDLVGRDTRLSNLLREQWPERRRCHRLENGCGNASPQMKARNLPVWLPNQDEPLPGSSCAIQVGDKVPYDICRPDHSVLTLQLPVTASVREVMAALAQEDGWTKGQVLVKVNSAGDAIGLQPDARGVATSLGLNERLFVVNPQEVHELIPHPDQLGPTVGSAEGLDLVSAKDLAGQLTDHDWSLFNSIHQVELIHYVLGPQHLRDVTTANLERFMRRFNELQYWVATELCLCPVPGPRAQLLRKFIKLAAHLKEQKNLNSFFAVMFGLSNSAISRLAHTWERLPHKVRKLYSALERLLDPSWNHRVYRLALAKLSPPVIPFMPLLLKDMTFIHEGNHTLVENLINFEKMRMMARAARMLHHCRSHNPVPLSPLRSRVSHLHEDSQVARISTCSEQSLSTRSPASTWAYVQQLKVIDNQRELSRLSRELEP
Chain of Cytochrome P450 2C9 (Homo sapiens) (P11712 whole entry, looked up): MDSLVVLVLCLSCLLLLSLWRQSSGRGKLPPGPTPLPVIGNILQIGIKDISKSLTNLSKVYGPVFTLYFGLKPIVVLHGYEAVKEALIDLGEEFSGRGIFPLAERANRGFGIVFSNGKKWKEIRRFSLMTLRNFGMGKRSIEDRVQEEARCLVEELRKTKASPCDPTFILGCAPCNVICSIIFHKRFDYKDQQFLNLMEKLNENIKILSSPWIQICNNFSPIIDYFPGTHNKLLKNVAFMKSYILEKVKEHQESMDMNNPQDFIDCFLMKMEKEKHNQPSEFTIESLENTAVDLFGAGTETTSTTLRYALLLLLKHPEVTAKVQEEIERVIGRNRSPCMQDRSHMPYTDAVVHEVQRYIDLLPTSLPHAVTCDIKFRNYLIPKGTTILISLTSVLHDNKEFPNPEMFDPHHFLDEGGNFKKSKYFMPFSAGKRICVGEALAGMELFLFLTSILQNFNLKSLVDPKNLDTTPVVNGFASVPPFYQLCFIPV
Chain of Cytochrome P450 2D6 (Homo sapiens) (P10635 whole entry, looked up): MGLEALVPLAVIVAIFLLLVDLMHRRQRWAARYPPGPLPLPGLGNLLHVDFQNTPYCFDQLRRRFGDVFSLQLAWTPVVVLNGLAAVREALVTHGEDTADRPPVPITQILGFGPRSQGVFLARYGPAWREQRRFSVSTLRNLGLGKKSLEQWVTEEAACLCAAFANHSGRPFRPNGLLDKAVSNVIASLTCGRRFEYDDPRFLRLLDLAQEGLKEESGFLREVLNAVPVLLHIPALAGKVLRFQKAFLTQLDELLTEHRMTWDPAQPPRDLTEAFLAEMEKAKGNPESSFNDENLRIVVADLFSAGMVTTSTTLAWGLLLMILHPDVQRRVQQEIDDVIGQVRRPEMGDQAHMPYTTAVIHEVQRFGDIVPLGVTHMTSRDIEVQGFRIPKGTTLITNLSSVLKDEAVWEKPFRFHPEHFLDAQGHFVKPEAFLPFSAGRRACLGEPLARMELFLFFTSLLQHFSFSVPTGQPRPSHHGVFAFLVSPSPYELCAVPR
Chain of Calcium and integrin-binding protein 1 (Homo sapiens) (Q99828 whole entry, looked up): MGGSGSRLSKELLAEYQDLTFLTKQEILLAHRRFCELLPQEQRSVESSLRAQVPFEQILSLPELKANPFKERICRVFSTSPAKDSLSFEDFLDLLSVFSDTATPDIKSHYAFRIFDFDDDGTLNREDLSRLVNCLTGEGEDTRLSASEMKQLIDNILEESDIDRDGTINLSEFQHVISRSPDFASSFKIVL
Chain of Cytochrome P450 3A4 (Homo sapiens) (P08684 whole entry, looked up): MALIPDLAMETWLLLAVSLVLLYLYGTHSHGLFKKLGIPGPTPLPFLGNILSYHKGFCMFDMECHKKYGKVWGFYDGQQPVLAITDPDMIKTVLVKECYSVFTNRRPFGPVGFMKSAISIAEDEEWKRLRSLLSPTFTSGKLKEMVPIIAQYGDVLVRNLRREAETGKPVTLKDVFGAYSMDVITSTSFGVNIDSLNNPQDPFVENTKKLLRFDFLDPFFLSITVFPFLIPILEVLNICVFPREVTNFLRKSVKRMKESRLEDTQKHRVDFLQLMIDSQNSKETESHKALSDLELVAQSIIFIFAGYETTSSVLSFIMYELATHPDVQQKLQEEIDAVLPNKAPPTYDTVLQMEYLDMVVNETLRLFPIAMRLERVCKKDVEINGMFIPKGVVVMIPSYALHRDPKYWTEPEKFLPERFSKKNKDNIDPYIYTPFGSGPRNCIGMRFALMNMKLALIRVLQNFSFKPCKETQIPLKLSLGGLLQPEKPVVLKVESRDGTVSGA

For the compound `O=C(CCN1CCC(c2ccccc2)C1)c1ccc2c(c1)OCCO2` (configuration not stated), the Potency result in [1], in [2], in [3] and in [6] was “inactive” each time. The Potency in assay [4] is 0.977 µM (active); in [7], 2.37 µM (active); in assay [8], 2.99 µM (active). Moreover, the call in assay [5] was inactive.
As to `C/C=C(/C(=C/C)c1ccc(O)cc1)c1ccc(O)cc1`, the Potency entry in [1], in [2], in assay [3], in assay [9] and in assay [11] was “inactive” each time. In addition, the Potency was 24.5 µM (active) in assay [4]; 17.4 µM (active) in [6]; 14.8 µM (active) in assay [7]; 10.5 µM (active) in [8]; 22.1 µM (active) in [12]. Also, the compound was called inactive in [10]. Besides, the activity change, negative = inhibition in assay [12] was -2.47% [at 12.7 µM] (inactive); in assay [13], -9.27% [at 30.8 µM] (inactive).
With `CC(=O)Oc1ccc(C(c2ccc(OC(C)=O)cc2)c2ccccn2)cc1`, the Potency result in assay [1], in [2], in assay [3], in assay [7], in assay [9] and in [11] was “inactive” each time. The Potency is 15.5 µM (active) in assay [4]; 17.4 µM (active) in assay [6]; “inactive and 44.1 µM (active)” in assay [12]. In addition, the compound was classed as inactive in assay [10].
On to `N[C@H](Cc1c[nH]c2ccccc12)C(=O)O`, for which the Potency result in [1], in [2], in assay [3], in [14], in [7] and in assay [8] was “inactive” in each case.
In the case of `CC(=O)O[C@]1(C(C)=O)CC[C@H]2[C@@H]3C[C@H](C)C4=CC(=O)CC[C@]4(C)[C@H]3CC[C@@]21C`, the Potency result in assay [1], in assay [2], in [3] and in assay [4] was “inactive” each time. In addition, in assay [5], the outcome was inactive. Besides, the Potency is 3.09 µM (active) in assay [6] and 25.8 µM (active) in [7].
Turning to `CC(C)(Oc1ccc(Cl)cc1)C(=O)O`, the Potency result in [1], in assay [2], in [3], in assay [14], in [7] and in assay [8] was “inactive” in each case.
In the case of `CN=C(NC#N)NCCSCc1csc(N=C(N)N)n1`, the Potency entry in assay [1], in [2], in assay [3], in assay [14], in [7] and in assay [8] was “inactive” each time.
As for `Cc1c(C)n(CCN(C)C)c2ccc(C(=O)OCCN(C)C)cc12`, the Potency entry in assay [1], in [2], in [3], in assay [4] and in [6] was “inactive” in each case.
In the case of `CCOC(=O)n1ccn(C)c1=S`, the Potency entry in assay [1], in [2], in assay [3], in assay [4] and in [6] was “inactive” each time.
`CCCCCCC[N+](CC)(CC)CCCCc1ccc(Cl)cc1`: the Potency entry in assay [1], in [2], in assay [3] and in assay [6] was “inactive” each time. In addition, the values for the Potency in assay [4], in assay [7] and in [8] were 0.0977 µM (active), 1.88 µM (active) and 1.88 µM (active), respectively.
For `Cc1nc2n(c(=O)c1CCN1CCC(c3noc4cc(F)ccc34)CC1)CCC[C@H]2O`, the Potency entry in [1], in assay [2], in [3], in assay [6], in [7] and in [8] was “inactive” each time. Besides, the Potency in assay [4] is 12 µM (active).
Consider `Cc1cc(O)c(C(C)C)cc1Cl`, for which the Potency result in assay [1], in assay [2], in [3], in assay [7] and in assay [8] was “inactive” each time. Further, the Potency in [4] is 12.3 µM (active); in assay [6], 21.9 µM (active).
